According to PubChem BioAssay AID1159580 (chemical genetic matrix, 2015):
Values joined by “and” are separate entries in the source; they are usually repeats but may differ in a detail not shown here. Equal entries are not always repeated. About 2,000 (36%) of roughly 5,500 compounds were called active. About 18% were inconclusive and are not listed. Cut-off read from the data, not from the text of the source: active = normalized growth mostly below about 0.91 (no sharp cut-off); inconclusive = no clear call, values can overlap the other calls; inactive = mostly above about 0.92. The list shows a part of the results.

Assay: chemical genetic growth profiling, strain panel (AID 1159580);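 note: tested at 20 µM; growth read once vehicle control cultures reached saturation at 30 °C; 1 = growth at the plate median or of vehicle wells; lower values mean less growth of the strain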
Details: S. cerevisiae deletion strains, growth OD

Measured: normalized growth

COc1c(O)cc2c(c1O)[C@H]1O[C@H](CO)[C@@H](O)[C@H](O)[C@@H]1OC2=O
inactive: locus YAL021C, strain ccr4, stronger effect = lower value 1.03 | locus YAL026C, strain drs2, stronger effect = lower value 1.02 | locus YAL030W, strain snc1, stronger effect = lower value 1.02 | locus YBL061C, strain skt5, stronger effect = lower value 1.03 | locus YBR009C, strain hhf1, stronger effect = lower value 1.02 | locus YBR021W, strain FUR4, stronger effect = lower value 0.961 | locus YBR023C, strain chs3, stronger effect = lower value 1.03 | locus YBR171W, strain sec66, stronger effect = lower value 1.02 | locus YBR229C, strain ROT2, stronger effect = lower value 0.993 | locus YBR231C, strain swc5, stronger effect = lower value 1.02 | locus YBR279W, strain paf1, stronger effect = lower value 1.02 | locus YCL011C, strain gbp2, stronger effect = lower value 1.02 | locus YCL016C, strain dcc1, stronger effect = lower value 1.04 | locus YCL029C, strain bik1, stronger effect = lower value 0.998 | locus YCL061C, strain MRC1, stronger effect = lower value 1.02 | locus YCL069W, strain vba3, stronger effect = lower value 1.02 | locus YCR088W, strain abp1, stronger effect = lower value 1.02 | locus YDL005C, strain med2, stronger effect = lower value 1.03 | locus YDL035C, strain GPR1, stronger effect = lower value 1.02 | locus YDL040C, strain nat1, stronger effect = lower value 1.02 | locus YDL074C, strain BRE1, stronger effect = lower value 0.992 | locus YDL101C, strain DUN1, stronger effect = lower value 0.985 | locus YDL185W, strain tfp1, stronger effect = lower value 1.02 | locus YDL192W, strain arf1, stronger effect = lower value 0.983 | locus YDR001C, strain nth1, stronger effect = lower value 1.02 | locus YDR069C, strain doa4, stronger effect = lower value 1.03 | locus YDR101C, strain arx1, stronger effect = lower value 1.01 | locus YDR137W, strain rgp1, stronger effect = lower value 1.05 | locus YDR150W, strain NUM1, stronger effect = lower value 0.98 | locus YDR159W, strain sac3, stronger effect = lower value 1 | locus YDR162C, strain NBP2, stronger effect = lower value 0.988 | locus YDR195W, strain ref2 1 | locus YDR297W, strain sur2, stronger effect = lower value 1.02 | locus YDR318W, strain mcm21, stronger effect = lower value 1.01 | locus YDR334W, strain swr1, stronger effect = lower value 1.02 | locus YDR335W, strain msn5, stronger effect = lower value 1.02 | locus YDR388W, stronger effect = lower value 0.996 | locus YDR392W, strain spt3, stronger effect = lower value 0.966 | locus YDR502C, strain sam2, stronger effect = lower value 1 | locus YEL003W, strain gim4, stronger effect = lower value 1.02 | locus YEL037C, strain rad23, stronger effect = lower value 1.02 | locus YEL061C, strain CIN8 (second series), stronger effect = lower value 1.02 | locus YEL061C, strain CIN8, stronger effect = lower value 0.962 | locus YER015W, strain faa2, stronger effect = lower value 1.01 | locus YER016W, strain bim1, stronger effect = lower value 1.02 | locus YER110C, stronger effect = lower value 1.01 | locus YER111C, strain swi4, stronger effect = lower value 1.01 | locus YER155C, strain BEM2 (second series), stronger effect = lower value 1 | locus YER155C, strain BEM2, stronger effect = lower value 0.996 | locus YER167W, strain BCK2, stronger effect = lower value 0.973 | locus YFR010W, strain ubp6, stronger effect = lower value 1.02 | locus YGL078C, strain dbp3, stronger effect = lower value 1.03 | locus YGL086W, strain mad1, stronger effect = lower value 0.991 | locus YGL167C, strain pmr1, stronger effect = lower value 1.02 | locus YGL173C, strain kem1, stronger effect = lower value 1.01 | locus YGL227W, strain vid30, stronger effect = lower value 1.02 | locus YGL240W, strain doc1, stronger effect = lower value 1.01 | locus YGL248W, strain PDE1, stronger effect = lower value 1 | locus YGL253W, strain hxk2, stronger effect = lower value 1.02 | locus YGR135W, strain pre9, stronger effect = lower value 0.995 | locus YGR252W, strain gcn5, stronger effect = lower value 0.991 | locus YHR013C, strain ard1, stronger effect = lower value 1.02 | locus YHR027C, strain rpn1, stronger effect = lower value 1.01 | locus YHR030C, strain SLT2, stronger effect = lower value 1.01 and 0.959 | locus YHR079C, strain IRE1 (second series), stronger effect = lower value 1.01 | locus YHR079C, strain IRE1, stronger effect = lower value 0.987 | locus YHR094C, strain hxt1, stronger effect = lower value 0.996 | locus YHR129C, strain ARP1, stronger effect = lower value 0.988 | locus YHR142W, strain chs7, stronger effect = lower value 1.05 | locus YHR200W, strain rpn10, stronger effect = lower value 1 | locus YIL066C, strain RNR3, stronger effect = lower value 0.986 | locus YIL073C, strain SPO22, stronger effect = lower value 1.05 | locus YIL125W, strain kgd1, stronger effect = lower value 1.01 | locus YIR030C, strain dcg1, stronger effect = lower value 1 | locus YJL092W, strain hpr5, stronger effect = lower value 1.02 | locus YJL095W, strain BCK1 (second series), stronger effect = lower value 1.03 | locus YJL095W, strain BCK1, stronger effect = lower value 0.811 and 0.98 | locus YJL115W, strain asf1, stronger effect = lower value 1.01 | locus YJL129C, strain trk1, stronger effect = lower value 1.04 | locus YJL134W, strain LCB3, stronger effect = lower value 0.998 | locus YJL154C, strain vps35, stronger effect = lower value 1.01 | locus YJL164C, strain tpk1, stronger effect = lower value 1.02 | locus YJL166W, strain qcr8, stronger effect = lower value 1.03 | locus YJL168C, strain set2, stronger effect = lower value 1 | locus YJL187C, strain SWE1 (second series), stronger effect = lower value 0.969 | locus YJL187C, strain SWE1, stronger effect = lower value 1.03 | locus YJR043C, strain POL32, stronger effect = lower value 0.997 | locus YJR066W, strain TOR1, stronger effect = lower value 0.934 | locus YJR075W, strain HOC1, stronger effect = lower value 1
